In PubChem BioAssay:
The list shows a part of the results. The source made the active and inactive calls. Rule as the data show it, unless noted: active = inhibition above about 30%; inactive = the rest.

Columns and labels:
[1] = target: Nuclear receptor coactivator 3 (Homo sapiens) (UniProt Q9Y6Q9); test: SRC3 coactivator transcriptional activity inhibitors, confirmation, cell-based, luminescence, quadruplicate (AID 588792;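 active = mean inhibition over 43.08%, the solvent-only control mean plus 3 SD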;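 also: 0% = DMSO treated cells and 100% = gossypol at 36 µM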); conditions: HEK293 GAL4-SRC3 luciferase reporter, at 3.6 µM, hits give high values
Nuclear receptor coactivator 3 (Homo sapiens), sequence (Q9Y6Q9 whole entry, looked up, the tested form may be a part): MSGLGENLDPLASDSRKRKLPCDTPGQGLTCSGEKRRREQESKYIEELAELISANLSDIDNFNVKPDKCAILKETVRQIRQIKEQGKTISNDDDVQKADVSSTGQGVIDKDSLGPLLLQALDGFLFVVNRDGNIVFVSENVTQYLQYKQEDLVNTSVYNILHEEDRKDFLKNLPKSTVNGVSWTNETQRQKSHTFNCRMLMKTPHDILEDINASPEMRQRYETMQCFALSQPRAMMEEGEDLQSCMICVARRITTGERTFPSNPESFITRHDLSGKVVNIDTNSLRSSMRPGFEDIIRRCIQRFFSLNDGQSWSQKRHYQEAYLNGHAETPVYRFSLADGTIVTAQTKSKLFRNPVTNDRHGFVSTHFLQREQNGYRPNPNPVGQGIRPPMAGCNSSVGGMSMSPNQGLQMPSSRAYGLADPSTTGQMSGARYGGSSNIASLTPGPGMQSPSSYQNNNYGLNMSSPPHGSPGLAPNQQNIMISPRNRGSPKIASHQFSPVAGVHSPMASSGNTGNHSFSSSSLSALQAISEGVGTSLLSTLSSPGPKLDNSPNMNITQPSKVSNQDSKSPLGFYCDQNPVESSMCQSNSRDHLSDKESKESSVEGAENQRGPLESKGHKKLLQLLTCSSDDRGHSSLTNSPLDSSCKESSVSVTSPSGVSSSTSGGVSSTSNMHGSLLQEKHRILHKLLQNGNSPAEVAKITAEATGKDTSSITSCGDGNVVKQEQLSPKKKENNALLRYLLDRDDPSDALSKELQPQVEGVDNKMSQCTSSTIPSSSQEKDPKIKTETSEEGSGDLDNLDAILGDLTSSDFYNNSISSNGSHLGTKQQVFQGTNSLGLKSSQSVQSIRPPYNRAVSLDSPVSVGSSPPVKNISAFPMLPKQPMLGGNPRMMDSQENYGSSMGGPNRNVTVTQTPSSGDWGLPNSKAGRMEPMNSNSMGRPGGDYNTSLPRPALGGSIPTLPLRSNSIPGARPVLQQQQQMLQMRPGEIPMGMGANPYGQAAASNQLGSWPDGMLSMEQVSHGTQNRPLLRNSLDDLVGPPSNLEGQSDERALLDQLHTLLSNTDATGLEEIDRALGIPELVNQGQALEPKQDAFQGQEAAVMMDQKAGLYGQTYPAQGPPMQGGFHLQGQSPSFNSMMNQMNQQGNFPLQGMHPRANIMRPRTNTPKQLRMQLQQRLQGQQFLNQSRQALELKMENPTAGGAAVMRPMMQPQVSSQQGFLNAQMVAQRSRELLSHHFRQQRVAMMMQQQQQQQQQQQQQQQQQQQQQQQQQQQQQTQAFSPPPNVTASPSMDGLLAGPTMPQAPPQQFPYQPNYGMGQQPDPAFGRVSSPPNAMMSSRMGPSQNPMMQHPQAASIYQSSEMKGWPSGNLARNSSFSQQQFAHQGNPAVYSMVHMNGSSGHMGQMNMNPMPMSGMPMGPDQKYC

[2] = test system: transactivating tegument protein VP16 (Human herpesvirus 1), Gal4-VP16 luciferase reporter; test: VP16 transactivation inhibitors, counter-screen for SRC3 inhibitor project, cell-based, luminescence, high throughput (AID 588794); conditions: mammalian cells, VP16-driven luciferase reporter luminescence; at 3.6 µM; hits give high values
[3] = target: Nuclear receptor coactivator 1 (Homo sapiens) (UniProt Q15788); test: SRC1 coactivator transcriptional activity inhibitors, confirmation, cell-based, luminescence, quadruplicate (AID 588820;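 active = mean inhibition above 46.68%, the untreated control wells mean plus 3 SD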;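 also: 0% = DMSO wells and 100% = gossypol 36 µM treated wells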); conditions: HEK293 GAL4-SRC1 luciferase reporter, at 3.6 µM, hits give high values
Nuclear receptor coactivator 1 (Homo sapiens), sequence (Q15788 whole entry, looked up, the tested form may be a part): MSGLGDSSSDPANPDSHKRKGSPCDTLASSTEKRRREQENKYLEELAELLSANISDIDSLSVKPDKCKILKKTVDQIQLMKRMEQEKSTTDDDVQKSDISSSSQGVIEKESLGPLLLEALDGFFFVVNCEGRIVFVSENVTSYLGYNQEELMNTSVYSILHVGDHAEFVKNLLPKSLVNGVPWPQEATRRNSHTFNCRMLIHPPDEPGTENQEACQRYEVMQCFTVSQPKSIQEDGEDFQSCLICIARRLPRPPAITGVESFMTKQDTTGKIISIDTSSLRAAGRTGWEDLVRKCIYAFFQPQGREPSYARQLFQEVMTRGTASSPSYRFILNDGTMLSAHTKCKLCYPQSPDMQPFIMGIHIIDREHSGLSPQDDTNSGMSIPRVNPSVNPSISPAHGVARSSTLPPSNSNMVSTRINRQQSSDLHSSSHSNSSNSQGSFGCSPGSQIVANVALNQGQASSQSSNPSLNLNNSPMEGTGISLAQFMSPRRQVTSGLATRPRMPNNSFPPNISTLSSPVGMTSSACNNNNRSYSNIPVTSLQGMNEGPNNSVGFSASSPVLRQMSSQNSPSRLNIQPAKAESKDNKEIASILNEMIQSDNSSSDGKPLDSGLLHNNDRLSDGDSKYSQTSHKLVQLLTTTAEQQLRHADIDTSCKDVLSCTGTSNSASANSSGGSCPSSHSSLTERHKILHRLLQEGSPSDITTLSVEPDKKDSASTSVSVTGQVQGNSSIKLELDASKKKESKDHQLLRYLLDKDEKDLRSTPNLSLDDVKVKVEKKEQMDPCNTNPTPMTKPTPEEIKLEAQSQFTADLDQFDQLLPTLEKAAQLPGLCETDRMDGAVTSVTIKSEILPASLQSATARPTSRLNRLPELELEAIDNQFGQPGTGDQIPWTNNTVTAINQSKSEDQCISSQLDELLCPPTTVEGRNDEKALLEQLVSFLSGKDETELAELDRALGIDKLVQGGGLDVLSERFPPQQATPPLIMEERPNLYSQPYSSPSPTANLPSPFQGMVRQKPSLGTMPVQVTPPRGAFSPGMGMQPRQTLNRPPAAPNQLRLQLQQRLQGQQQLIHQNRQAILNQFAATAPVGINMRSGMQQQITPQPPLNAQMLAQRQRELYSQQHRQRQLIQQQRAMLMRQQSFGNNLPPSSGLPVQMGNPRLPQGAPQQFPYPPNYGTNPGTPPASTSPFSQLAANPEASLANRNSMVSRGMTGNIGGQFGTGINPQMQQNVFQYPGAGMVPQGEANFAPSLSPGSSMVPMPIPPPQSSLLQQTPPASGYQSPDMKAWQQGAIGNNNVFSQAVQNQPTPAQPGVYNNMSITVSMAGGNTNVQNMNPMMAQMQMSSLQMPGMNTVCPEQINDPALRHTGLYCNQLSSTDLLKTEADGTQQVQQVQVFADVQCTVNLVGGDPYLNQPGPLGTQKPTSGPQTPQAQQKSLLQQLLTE

[4] = VP16 transactivation inhibitors, counter-screen for SRC1 inhibitor project, cell-based, luminescence, high throughput (AID 588824; in the data active = inhibition above about 25%); conditions: cell-based VP16 transactivation luciferase luminescence; at 3.6 µM; hits give high values
[5] = StAR promoter reporter inhibitors, counter-screen for LRH-1 inverse agonist project, cell-based, luminescence, high throughput (AID 651611; in the data active = inhibition above about 28%); conditions: StAR promoter luciferase reporter counterscreen, at 3.6 µM, hits give high values
[6] = target: Nuclear receptor subfamily 5 group A member 2 (Homo sapiens) (UniProt O00482); test: LRH-1 (NR5A2) inverse agonists, retest, confirmation, cell-based, luminescence (AID 651613; in the data active = inhibition above about 42%;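 also: HEK293T cells co-transfected with LRH-1 and StAR promoter luciferase reporter; 0% = vehicle wells and 100% = parental cells lacking receptor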); conditions: cell-based LRH-1 luciferase reporter, inverse agonism; at 3.6 µM; hits give high values
Nuclear receptor subfamily 5 group A member 2 (Homo sapiens), sequence (O00482 whole entry, looked up): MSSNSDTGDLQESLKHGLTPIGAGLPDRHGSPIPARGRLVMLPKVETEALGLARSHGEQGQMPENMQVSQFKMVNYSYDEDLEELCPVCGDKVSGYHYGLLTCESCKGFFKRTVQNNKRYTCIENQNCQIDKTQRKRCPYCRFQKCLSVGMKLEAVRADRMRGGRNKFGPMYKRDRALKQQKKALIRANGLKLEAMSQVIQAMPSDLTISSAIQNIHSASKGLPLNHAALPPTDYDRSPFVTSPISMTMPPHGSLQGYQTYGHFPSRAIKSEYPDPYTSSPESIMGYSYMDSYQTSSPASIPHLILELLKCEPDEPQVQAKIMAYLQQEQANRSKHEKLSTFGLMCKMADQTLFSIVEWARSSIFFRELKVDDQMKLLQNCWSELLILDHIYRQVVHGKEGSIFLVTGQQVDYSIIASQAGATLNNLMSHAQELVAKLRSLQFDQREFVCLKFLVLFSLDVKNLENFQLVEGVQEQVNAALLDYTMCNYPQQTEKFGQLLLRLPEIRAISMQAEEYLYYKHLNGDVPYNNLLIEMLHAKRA

[7] = target: Steroidogenic factor 1 (Homo sapiens) (UniProt Q13285); test: SF1 (NR5A1) inverse agonists, counter-screen for LRH-1 inverse agonist project, cell-based, luminescence, high throughput (AID 651614; in the data active = inhibition above about 44%;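 also: cells cotransfected with StAR promoter reporter and SF1 expression vector; 0% = vehicle on cells with receptor and 100% = vehicle on cells lacking receptor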); conditions: cell-based SF1 luciferase reporter, at 3.6 µM, hits give high values
Steroidogenic factor 1 (Homo sapiens), sequence (Q13285 whole entry, looked up, the tested form may be a part): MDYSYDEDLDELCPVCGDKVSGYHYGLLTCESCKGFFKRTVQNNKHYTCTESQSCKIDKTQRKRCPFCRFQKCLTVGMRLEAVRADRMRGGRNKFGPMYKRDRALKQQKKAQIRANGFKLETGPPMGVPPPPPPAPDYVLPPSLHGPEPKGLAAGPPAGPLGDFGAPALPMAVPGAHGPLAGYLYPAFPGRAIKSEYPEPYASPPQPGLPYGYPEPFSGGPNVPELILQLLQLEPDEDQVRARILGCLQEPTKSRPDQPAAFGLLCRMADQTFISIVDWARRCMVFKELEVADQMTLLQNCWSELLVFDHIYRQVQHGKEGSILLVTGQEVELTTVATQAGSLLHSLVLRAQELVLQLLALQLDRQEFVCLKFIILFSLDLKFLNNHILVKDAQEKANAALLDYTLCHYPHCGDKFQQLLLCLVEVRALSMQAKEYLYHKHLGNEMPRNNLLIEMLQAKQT

[8] = VP16 transactivation reporter inhibitors, counter-screen for LRH-1 inverse agonist project, cell-based, luminescence, high throughput (AID 651615; in the data active = inhibition above about 33%); conditions: Gal4-VP16 luciferase reporter cells, at 3.6 µM, hits give high values
[9] = growth loss of phage-infected RecBCD+ E. coli, confirmation, RecBCD inhibitor project, absorbance, E. coli V66, T4 gene 2 phage (AID 651982;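 active = mean inhibition over triplicates exceeding the hit threshold derived in the original primary screen, cut at about 11% in these data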); conditions: E. coli V66 + T4 2- phage, growth OD; at 11.9 µM; hits give high values
[10] = E. coli viability inhibition, counter-screen for RecBCD inhibitor project, absorbance, high throughput (AID 651983; in the data active = inhibition above about 20%;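 also: E. coli strain V66 grown with compound alone and no phage infection; 0% = bacteria with DMSO vehicle only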); conditions: absorbance (OD) growth, at 11.9 µM, hits give high values
[11] = growth loss of phage-infected AddAB-carrying E. coli, confirmation, counter-screen for RecBCD inhibitor project, absorbance, E. coli V3065, T4 phage (AID 651984;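 active = mean inhibition above the solvent-only control wells' mean plus 3 SD, cut at about 22% in these data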;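 also: higher means less bacterial growth from phage killing when AddAB is blocked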); conditions: E. coli expressing H. pylori AddAB + T4 phage, OD growth; at 11.9 µM; hits give high values; gene 2 mutant T4, recBCD-deleted host

Measured: inhibition

O=C(/C=C/c1cccs1)NC(=S)NNC(=O)c1ccccc1O
active: [1] 76% | [2] 77.6% | [3] 57% | [4] 78.7% | [5] 76.8% | [6] 106% | [7] 91.8% | [8] 86%

COc1ccc2cc3cc(C(=O)Nc4cc(OC)c(OC)c(OC)c4)oc3nc2c1
active: [2] 33.5% | [4] 46.1% | [5] 71% | [6] 55.1% | [7] 74.7% | [8] 56.5%
inactive: [1] 37.1% | [3] 9.93%

CCCCCCCCCn1ccc(=N)cc1
active: [1] 68.9% | [2] 84.2% | [3] 58.6% | [4] 85.2% | [5] 72.7% | [6] 102% | [7] 91.3% | [8] 85.9%

COc1cccc(/C=N/NC(=O)c2c(C)nc3ccc(Cl)cn23)c1O
active: [1] 79.3% | [2] 78.5% | [3] 75.2% | [4] 73.9% | [5] 86.7% | [6] 102% | [7] 88.4% | [8] 83.5%

O=C(Nc1ccc([N+](=O)[O-])cc1)c1ccc(Cn2cc([N+](=O)[O-])cn2)cc1
active: [1] 43.1% | [2] 58.7% | [4] 56.1% | [5] 52.3% | [6] 77.3% | [7] 72.8% | [8] 74.4%
inactive: [3] 29.1%

Cc1cc([N+](=O)[O-])nn1Cc1ccc(C(=O)N/N=C/c2ccc(O)cc2O)cc1
active: [1] 54.5% | [2] 63.4% | [3] 48.5% | [4] 66.9% | [5] 80.8% | [6] 97% | [7] 88.1% | [8] 87.9%

O=C(Nc1nc(-c2ccccc2)cs1)c1ccccc1NS(=O)(=O)c1ccc(F)cc1
active: [2] 65.5% | [4] 60.5% | [5] 66.6% | [6] 101% | [7] 87.5% | [8] 79.3%
inactive: [1] 40.7% | [3] 45%

CC[C@H]1CN2CCc3cc(OC)c(OC)cc3C2C[C@@H]1C[C@H]1NCCc2cc(OC)c(OC)cc21 (stereo partly specified)
active: [1] 97.5% | [2] 96% | [3] 91.5% | [4] 94.6% | [5] 95.7% | [6] 110% | [7] 98% | [8] 97.2%

COc1ccc(OC)c(Cc2cnc3nc(N)nc(N)c3c2C)c1
inactive: [2] 27.5%
active: [1] 67% | [3] 59.9% | [4] 28.4% | [5] 80.7% | [6] 62.3% | [7] 52.5% | [8] 43.9% | [9] 79.8% | [10] 79.2% | [11] 85.3%

CC(=O)NC(c1ccc(Cl)cc1)c1ccc2cccnc2c1O (stereo unspecified)
active: [1] 83% | [2] 79.9% | [3] 80% | [4] 78.4% | [5] 89.2% | [6] 104% | [7] 91.2% | [8] 87%

COc1ccccc1-n1cc([C@@H]2C[C@H]3CN(c4ccccc4)C(=O)[C@]34CCCN24)cn1
active: [1] 53.1% | [2] 38% | [4] 47.4% | [5] 36.2% | [6] 57.8% | [8] 69.6%
inactive: [3] 26.6% | [7] 19.5%

CCN1/C(=C/c2ccc3cc(C)ccc3[n+]2CC)Sc2cc(C)c(C)cc21
inactive: [1] 38.9% | [3] 18.8%
active: [2] 65.4% | [4] 58.4% | [5] 55.6% | [6] 87.4% | [7] 83.1% | [8] 75.5%

Nc1ncnc2c(C3OC(CO)C(O)C3O)c[nH]c12 (stereo unspecified)
active: [1] 97.4% | [2] 96.5% | [3] 95.7% | [4] 96% | [5] 95.6% | [6] 111% | [7] 98.2% | [8] 97.7%

CN(Cc1ccccc1)C1=CC(=[N+]2CCCCC2)CC(C)(C)C1
inactive: [3] 44.8%
active: [1] 43.1% | [2] 73.6% | [4] 75.8% | [5] 68% | [6] 108% | [7] 90.6% | [8] 91.1%

Cc1ccc(/C=C/c2ccc(N(C)C)cc2)[n+](C)c1
active: [2] 56% | [4] 50.1% | [5] 41.5% | [6] 78.5% | [7] 73% | [8] 67.4%
inactive: [1] 36.3% | [3] 11.4%

NC(=S)NN=Cc1nccc2c(C(F)(F)F)cccc12
active: [1] 86.8% | [2] 69.7% | [3] 63.9% | [4] 56.4% | [5] 89.7% | [6] 100% | [7] 93.2% | [8] 66.5%

Cc1ccnc2c1ccc1c(C)ccnc12
active: [1] 86.2% | [2] 54.3% | [3] 73.3% | [4] 61.9% | [5] 88.8% | [6] 108% | [7] 87% | [8] 65.1%

Cc1cccc2cc(-c3ccccc3)c(-c3ccccc3)c[n+]12
active: [2] 37% | [4] 40.4% | [6] 106% | [7] 63.2% | [8] 81.7%
inactive: [1] 4.1% | [3] 5.14% | [5] 18.2%

CCCCCc1ccc(OCCC[n+]2ccccc2)c(CCCCC)c1
inactive: [3] 31.3%
active: [1] 45.8% | [2] 60.7% | [4] 65.9% | [5] 37.7% | [6] 83.3% | [7] 68.1% | [8] 82.3%

CC(=O)N(/N=C1\Sc2ccccc2C1=O)c1ccc(C)cc1C
active: [1] 54.1% | [2] 37.7% | [4] 25.4% | [7] 48.8%
inactive: [3] 2.03% | [5] -1.06% | [6] 11.9% | [8] -16.6%

N=c1c2c(n(Cc3ccc(F)cc3)c3c1CCC3)CCCC2
inactive: [1] 27.9% | [3] 13.6%
active: [2] 61.5% | [4] 48% | [5] 41.4% | [6] 101% | [7] 70.9% | [8] 61.2%

CCOc1ccc(C(=O)Nc2cnn(Cc3ccc(Cl)c(Cl)c3)c2)cc1
inactive: [1] 16% | [3] 26.8%
active: [2] 44.1% | [4] 36.8% | [5] 39% | [6] 62.7% | [7] 60.1% | [8] 70.5%

CC(=NNC(=S)N1CC2CCC(CC2)C1)c1ccccn1
inactive: [1] 35.5% | [3] 1.55%
active: [2] 54.8% | [4] 49.8% | [5] 59.4% | [6] 98.3% | [7] 77.3% | [8] 64.6%

Cc1cccc(NC(=O)c2cc(Cl)ccc2[N+](=O)[O-])c1
active: [4] 51.4% | [5] 44.3% | [6] 51% | [7] 58.4% | [8] 33.2%
inactive: [1] 42.4% | [2] 27% | [3] 17.7%

N=c1ccn(CC(=O)c2ccc(-c3ccccc3)cc2)cc1
inactive: [1] 37% | [3] 26.1%
active: [2] 43.3% | [4] 57.5% | [5] 46.2% | [6] 92.8% | [7] 76.3% | [8] 76.5%

CCCCCCCn1c2c(c(=N)c3c1CCC3)CCCC2
active: [1] 70.2% | [2] 81.8% | [3] 56.2% | [4] 83.4% | [5] 79.3% | [6] 110% | [7] 95.8% | [8] 98.2%

Cc1onc(-c2ccccc2)c1C(=O)NC(=S)NNC(=O)c1ccc(O)cc1O
active: [1] 55.7% | [2] 75.7% | [3] 69.8% | [4] 80.5% | [5] 62.8% | [6] 95.8% | [7] 85.6% | [8] 83.5%

CN(C)c1cc[n+](CC(=O)c2ccc(-c3ccccc3)cc2)cc1
inactive: [1] 35.6% | [3] 35%
active: [2] 57.6% | [4] 66.5% | [5] 43.8% | [6] 82.3% | [7] 71.8% | [8] 67.9%

COc1cccc(/C=N\NC(=O)c2ccc(Cn3cc(Br)c([N+](=O)[O-])n3)o2)c1O
active: [2] 38.4% | [4] 29.9% | [5] 63.8% | [6] 74.5% | [7] 71.3% | [8] 73.2%
inactive: [1] 33% | [3] 35%

Cc1cc(C)nc(NC(N)=NCCc2ccccc2)n1
active: [1] 75.9% | [2] 46.3% | [3] 51.5% | [4] 49.1% | [5] 58.4% | [6] 109% | [7] 88.2% | [8] 93.5%

CCc1ccccc1Nc1nn2c(=O)c3ccc(C(=O)NCc4ccccn4)cc3nc2s1
inactive: [1] 33.3% | [3] 42%
active: [2] 61.3% | [4] 59.9% | [5] 57.3% | [6] 67.3% | [7] 76% | [8] 72%

O=C(NN=Cc1ccccc1O)NN=Cc1ccccc1O
active: [1] 48.5% | [2] 80% | [4] 77.1% | [5] 69.9% | [6] 97.3% | [7] 86.7% | [8] 81.8%
inactive: [3] 24.6% | [9] 1.25% | [10] 2.69% | [11] 6.88%

CN(Cc1cnc2nc(N)nc(N)c2n1)c1ccc(C(=O)NC(CCC(=O)O)C(=O)O)cc1C(F)(F)F (stereo unspecified)
active: [1] 60.4% | [3] 51.9% | [5] 79.6% | [6] 56.4% | [7] 49.1%
inactive: [2] 7.16% | [4] 5.94% | [8] 21.3%

O=C1C(Nc2ccccc2)=C(N2CCCCC2)C(=O)c2ccccc21
inactive: [1] 19.4% | [3] 44.4% | [5] -2.41% | [6] 22.5% | [7] 6.41% | [8] 12.1%
active: [2] 39.6% | [4] 35.9%

COc1cc(C=NO)nc(-c2ccccn2)c1
active: [1] 78.2% | [2] 43.5% | [3] 54% | [4] 36.5% | [5] 85.6% | [6] 96% | [7] 76.9% | [8] 45.7%
